Results as given in PubChem BioAssay (EPA / NIEHS).
Where “and” joins values, the source holds several entries; their conditions need not be identical. Identical values can stand only once. Calls of active or inactive are those of the source. How the source made its calls: active means hit-call score of the fitted dose curve at least 0.9, where 1 is the maximum; inactive means score below 0.9.

assay: BSK_BE3C_SRB: Viability Assessment in the BioMAP Diversity Plus: BE3C Assay (AID 2283028); settings: primary human bronchial epithelial cells;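 on AC50: fitted both ways so AC50 may mark signal gain or loss versus DMSO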
Experimental: BSK_BE3C is a cell-based, multiplexed-readout assay that uses bronchial epithelial cell, a human lung primary cell, with measurements taken at 24 hours after chemical dosing in a 96-well plate.BSK_BE3C_SRB is an assay component measured in the BSK_BE3C assay. It measures 0.1% sulforhodamine related to cell death using Sulforhodamine staining technology.Data from the assay component BSK_BE3C_SRB was analyzed into 1 assay endpoint. This assay endpoint, BSK_BE3C_SRB, was analyzed with bidirectional fitting relative to DMSO as the negative control and baseline of activity. Using a type of viability reporter, gain or loss-of-signal activity can be used to understand changes in the signaling. Furthermore, this assay endpoint can be referred to as a primary readout, because this assay has produced multiple assay endpoints where this one serves a signaling function. To generalize the intended target to other relatable targets, this assay endpoint is annotated to the cell morphology intended target family, where the subfamily is cell conformation.
The levels of cell surface (or secreted, indicated by the prefix "s") biomarker endpoints were measured by ELISA. Overt cytotoxicity to cells in confluent adherent cultures (all systems other than the BT system) was assessed by measuring total protein levels using sulforhodamine B (SRB) staining in parallel cultures at the time of biomarker measurements, indicated as SRB endpoints. For proliferation assays for adherent cell types, individual cell types are cultured at sub-confluence and relative cell numbers quantified by SRB staining at time points optimized for each system (48 h: 3C and CASM3C systems; 72 h: BT and HDF3CGF systems; 96 h: SAg system). SRB was performed by staining cells with 0.1% SRB after fixation with 10% TCA and reading wells at 560 nm.Viability and proliferation of PBMC (T cells) was quantified by Alamar Blue reduction for the SAg and BT systems. For PBMC viability (referred to as PBMC Cytotoxicity within the assay endpoint names), cells were plated (75,000/well in a 96-well plate) and then chemical samples added for 1 h before addition of activators, SEB and TSST-1 (20 ng/mL final concentration each). Cells were incubated for 90 h. Then, Alamar Blue (20 uL/well) (Invitrogen, Cat DAL1100) was added for 6 h, and the plates were read with a fluorescence microplate reader at 546/580 nm (excitation/emission). For PBMC proliferation, cells were plated and activated as above but incubated for only 16 h prior to addition of Alamar Blue. Plates were read after 6 h.

Compound | outcome | AC50
O=c1[nH]c(Cl)c(Cl)cc1Cl | inactive | –
CC(C)COP(=O)(OCC(C)C)OCC(C)C | inactive | –
C=CCN(CC=C)C(=O)C(Cl)Cl | inactive | –
CC(C)CCCCCCCOP(=O)(Oc1ccccc1)Oc1ccccc1 | – | 32.6 µM (active)
Clc1ccc(-c2ccccc2)cc1 | inactive | –
CC(C)(C)C(O)C(Oc1ccc(-c2ccccc2)cc1)n1cncn1 (stereo not drawn) | inactive | –
N#CCCCCC#N | inactive | –
O=C1C(Cl)=C(Cl)C(=O)C(Cl)=C1Cl | inactive | –
CC(=O)/C=C/c1ccccc1 | inactive | –
Oc1cc(Cl)ccc1Cl | inactive | –
C=CC(=O)OCC(CC)CCCC (stereo not drawn) | inactive | –
O=S(=O)(c1ccccc1)c1ccccc1 | inactive | –
COCC(=O)N(c1c(C)cccc1C)N1CCOC1=O | inactive | –
CC1(C)[C@H](C(=O)O[C@H](C#N)c2cccc(Oc3ccccc3)c2)[C@@H]1C=C(Br)Br | inactive | –
CNC(=O)Oc1cc(C)c(SC)c(C)c1 | inactive | –
O=[N+]([O-])O | inactive | –
CCc1cc(C)cc(CC)c1-c1c(OC(=O)C(C)(C)C)n2n(c1=O)CCOCC2 | inactive | –
CC(C)(c1cc(Cl)c(O)c(Cl)c1)c1cc(Cl)c(O)c(Cl)c1 | – | 6.38 µM (active)
O=C(O)CCCc1ccc(N(CCCl)CCCl)cc1 | inactive | –

Compound | outcome | AC50
Oc1ccc(C2(c3ccc(O)cc3)c3ccccc3-c3ccccc32)cc1 | – | 5.04 µM (active) and 5.03 µM (active)
CCCCCCCCCCCC#N | inactive | –
O=C1C=CC(=O)C=C1 | inactive | –
COC(C)(C)CCC[C@H](C)C/C=C/C(C)=C/C(=O)OC(C)C | inactive | –
O=C(CCl)c1ccccc1 | inactive | –
CC(C)CCCCCCCOC(=O)c1ccccc1C(=O)OCCCCCCCC(C)C | inactive | –
Cc1ccc(OP(=O)(Oc2ccc(C)cc2)Oc2ccc(C)cc2)cc1 (tested in a mixture with another compound) | inactive | –
O=[N+]([O-])C=Cc1ccccc1 | – | 24.3 µM (active)
O=P1(NCCCl)OCCCN1CCCl (stereo not drawn) | inactive | –
CC(C)(C)C(=O)CCl | inactive | –
O=[N+]([O-])c1ccc(Cl)cc1 | inactive | –
Nc1ccc(-c2ccc(N)c(N)c2)cc1N | inactive | –
O=c1c2ccccc2c(=O)c2c1cc(Cl)c1[nH]c3c([nH]c12)c(Cl)cc1c(=O)c2ccccc2c(=O)c13 | inactive | –
CCCOC(=O)c1ccccc1C(=O)OCCC | inactive | –
CCCC[N+](CCCC)(CCCC)CCCC | inactive | –
COc1ccc(CO)cc1 | inactive | –
CCC(C)c1cc([N+](=O)[O-])cc([N+](=O)[O-])c1OC(=O)C=C(C)C (stereo not drawn) | – | 32.5 µM (active)
[Cd+2].[Cl-].[Cl-] | inactive | –
c1ccc(Nc2ccc3ccccc3c2)cc1 | – | 30 µM (active)
